# Assay results from PubChem BioAssay (NCATS).
# Inconclusive results are not listed. Unmarked numbers belong to inactive results. The source made the active and inactive calls. Calls come from the whole dose curve; as a rule, active = well fitted inhibition curve with a large enough effect; inconclusive = small, poorly fitted or top-dose-only effect; inactive = flat fitted curve, though single readings scatter.
# Tests used:
# [1] = Drug repurposing screens with cells derived from glioblastoma tumor samples (AID 1345199); settings: GBM patient neurospheres viability, ATP luminescence, 48 h; note: nearly all actives have a fitted effect of over 40% in size
# How it was run: (§1)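 Four patient lines of CD133+ GBM neurospheres were screened at several concentrations; hits were retested in those lines plus three slower-growing GBM lines, using 48-hour treatment and ATP-based viability.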
# [2] = system: astro; assay: as above; settings: viability, ATP luminescence, 48 h; series mostly up to 45.9 µM
# How it was run: as §1
# [3] = at 45.9 µM (top of the series), tumour line B
# [4] = at 45.9 µM (top of the series), tumour line D
# [5] = at 46.1 µM (top of the series), tumour line C
# [6] = at 46 µM (top of the series), tumour line A
# % is set by controls: 0 for no effect and ±100 for the full control effect; potency is the fitted concentration of half-maximal effect.
smiles,measurement,setting,value
C[Se]CC[C@H](N)C(=O)O,"activity, negative = cell killing",[1]; [3],-12.9%
same,"activity, negative = cell killing",[1]; [4],-0.664%
same,"activity, negative = cell killing",[1]; [5],-22.8%
same,Potency,[2],inactive
CC(=O)N[C@@H]([C@@H](O)[C@H](O)[C@H](O)CO)[C@@H](O)CC(=O)C(=O)O,"activity, negative = cell killing",[1]; [3],-12%
same,"activity, negative = cell killing",[1]; [4],-21.2%
same,"activity, negative = cell killing",[1]; [5],-14.1%
same,Potency,[2],inactive
CC[C@H]1NC(=O)[C@@H](NC(=O)c2ncccc2O)[C@@H](C)OC(=O)[C@H](c2ccccc2)NC(=O)[C@@H]2CC(=O)CCN2C(=O)[C@H](Cc2ccccc2)N(C)C(=O)[C@@H]2CCCN2C1=O,"activity, negative = cell killing",[1]; [3],-1.4%
same,"activity, negative = cell killing",[1]; [4],17.7%
same,"activity, negative = cell killing",[1]; [5],-11%
same,Potency,[2],inactive
COc1c(O[C@@H]2O[C@H](CO)[C@@H](O)[C@H](O)[C@H]2O)cc2c(c1OC)-c1ccc(SC)c(=O)cc1[C@@H](NC(C)=O)CC2,"activity, negative = cell killing","[1]; at 21.3 µM (top of the series), tumour line A",-6.81%
CO/N=C(\C(=O)N[C@@H]1C(=O)N2C(C(=O)[O-])=C(C[n+]3cccc4c3CCC4)CS[C@H]12)c1csc(N)n1,Potency,[1]; tumour line C,23.1 µM (active)
CC(C)(C)NC[C@H](O)COc1ccccc1C1CCCC1,Potency,[1]; tumour line D,12.6 µM (active)
FC(F)(F)COCC(F)(F)F,"activity, negative = cell killing",[1]; [3],-8.9%
same,"activity, negative = cell killing",[1]; [4],-17.5%
same,"activity, negative = cell killing",[1]; [5],-24.2%
same,Potency,[2],inactive
O=C1c2ccccc2C(=O)C1c1ccc(Cl)cc1,"activity, negative = cell killing",[1]; [3],-10.4%
same,"activity, negative = cell killing",[1]; [4],-11.7%
same,"activity, negative = cell killing",[1]; [5],-10.5%
same,Potency,[2],inactive
O=[N+]([O-])O[C@@H]1CO[C@H]2[C@@H]1OC[C@@H]2O,"activity, negative = cell killing",[1]; [3],-16.9%
same,"activity, negative = cell killing",[1]; [4],-5.25%
same,"activity, negative = cell killing",[1]; [6],-36.5%
same,Potency,[2],inactive
CC(C)(Oc1ccc(C2CCCc3ccccc32)cc1)C(=O)O (stereo unspecified),"activity, negative = cell killing",[1]; [3],-18.2%
same,"activity, negative = cell killing",[1]; [4],-16.7%
same,"activity, negative = cell killing",[1]; [6],-21.9%
same,Potency,[2],inactive
C[C@]12CCC(=O)C[C@@H]1CC[C@@H]1[C@@H]2CC[C@]2(C)C=CC[C@@H]12,"activity, negative = cell killing",[1]; [3],-7.67%
same,"activity, negative = cell killing",[1]; [4],-11.4%
same,Potency,[1]; tumour line A,20 µM (active)
same,Potency,[2],inactive
O=C(O)COc1ccc(CCNS(=O)(=O)c2ccccc2)s1,"activity, negative = cell killing",[1]; [3],-8.15%
same,"activity, negative = cell killing",[1]; [4],-13.5%
same,"activity, negative = cell killing",[1]; [5],-21.9%
same,Potency,[2],inactive
CC/C=C\C/C=C\C/C=C\C/C=C\C/C=C\C/C=C\CCC(=O)O,"activity, negative = cell killing",[1]; [3],-3.27%
same,"activity, negative = cell killing",[1]; [4],-12.5%
same,"activity, negative = cell killing",[1]; [5],-20.7%
same,Potency,[2],inactive
Cc1ncc(C[n+]2csc(CCOP(=O)(O)OP(=O)(O)O)c2C)c(N)n1,"activity, negative = cell killing",[1]; [3],-10%
same,"activity, negative = cell killing",[1]; [4],-6.5%
same,"activity, negative = cell killing",[1]; [5],18.5%
same,Potency,[2],inactive
O=C1CC[C@@H](C(=O)N[C@H]2C[C@@H]2c2ccccc2)N1,"activity, negative = cell killing",[1]; [3],-8.87%
same,"activity, negative = cell killing",[1]; [4],-2.23%
same,"activity, negative = cell killing",[1]; [5],4.74%
same,Potency,[2],inactive
O=P(O)(O)OP(=O)(O)OP(=O)(O)O,"activity, negative = cell killing",[1]; [3],-10.9%
same,"activity, negative = cell killing",[1]; [4],-30.2%
same,"activity, negative = cell killing",[1]; [5],-5.26%
same,Potency,[2],inactive
CO/N=C(\C(=O)N[C@@H]1C(=O)N2C(C(=O)O)=C(CSC(=O)c3ccco3)CS[C@H]12)c1csc(N)n1,"activity, negative = cell killing",[1]; [3],-9.93%
same,"activity, negative = cell killing",[1]; [4],-3.95%
same,"activity, negative = cell killing",[1]; [5],-21.7%
same,Potency,[2],inactive
CC(C)=CCC/C(C)=C/C=C/C(C)=C/C=C/C(C)=C/C=C/C=C(C)/C=C/C=C(C)/C=C/C=C(\C)CCC=C(C)C,"activity, negative = cell killing",[1]; [3],-10.4%
same,"activity, negative = cell killing",[1]; [4],-12.4%
same,"activity, negative = cell killing",[1]; [5],14.8%
same,Potency,[2],inactive
O=S(=O)(O)CC(S)CS (stereo unspecified),"activity, negative = cell killing",[1]; [3],-24.2%
same,"activity, negative = cell killing",[1]; [4],-0.499%
same,"activity, negative = cell killing",[1]; [5],-22%
same,Potency,[2],inactive
CC(O)[C@H]1CC[C@H]2[C@@H]3CC[C@@H]4C[C@@H](O)CC[C@]4(C)[C@H]3CC[C@]12C (stereo partly specified),"activity, negative = cell killing",[1]; [3],-13.1%
same,"activity, negative = cell killing",[1]; [4],-23.2%
same,"activity, negative = cell killing",[1]; [5],18.8%
same,Potency,[2],inactive
CCCCCCCCCCCCCCCCCC[N+](C)(C)CCC[Si](OC)(OC)OC,"activity, negative = cell killing",[1]; [3],-16.4%
same,"activity, negative = cell killing",[1]; [4],-4.63%
same,"activity, negative = cell killing",[1]; [5],-7.69%
same,Potency,[2],inactive
CCCCCCCCCCCCCCCCCC(=O)OCC(C)O (stereo unspecified),"activity, negative = cell killing",[1]; [3],-18.7%
same,"activity, negative = cell killing",[1]; [4],-0.865%
same,"activity, negative = cell killing",[1]; [6],-14.9%
same,Potency,[2],inactive
NC(=O)OCC(O)COc1ccc(Cl)cc1 (stereo unspecified),"activity, negative = cell killing","[1]; at 20 µM (top of the series), tumour line C",0.2%
same,"activity, negative = cell killing","[1]; at 21.2 µM (top of the series), tumour line B",-15.4%
same,"activity, negative = cell killing","[1]; at 21.2 µM (top of the series), tumour line D",-22.6%
same,Potency,[2],inactive
Cc1nc(NS(=O)(=O)c2ccc(N)cc2)nc(C)c1Br,"activity, negative = cell killing",[1]; [3],-13%
same,"activity, negative = cell killing",[1]; [4],-4.79%
same,"activity, negative = cell killing",[1]; [6],-28.7%
same,Potency,[2],inactive
COc1ccc2cc([C@H](C)CO)ccc2c1,"activity, negative = cell killing",[1]; [3],-14.5%
same,"activity, negative = cell killing",[1]; [4],4.49%
same,"activity, negative = cell killing",[1]; [5],-21.2%
same,Potency,[2],inactive
